This is an account of results in PubChem BioAssay AID1986 (Sanford-Burnham Center for Chemical Genomics, 2009).

The experiment is described as follows: inhibitors of HIV fusion peptide binding, primary screen, biochemical, uHTS, fluorescence dequenching (AID 1986). The settings on record: cell-free peptide binding, 30 min, stronger effect = higher value.
Where [1] appears, read: measured here: repeat confirmation average inhibition, at 18.6 µM.

Screen size: about 290,000 compounds; about 890 (0.31%) were called active. The sample holds actives, similar compounds and a random draw of the others, so the mix is not that of the screen. Rule as the data show it: active = inhibition mostly above about 52% (no sharp cut-off); inactive = mostly below about 76%.

With `Cc1cc2oc(=O)cc(-c3cc4ccccc4o3)c2cc1O`, the inhibition (at 20 µM) was 21% (inactive).
Still for that read-out and setting: the same measure for `CC1=C/C(=C/N(C)C)C(=O)O1`: 5.9% (inactive).
`CCc1ccc(N=C2NC(=O)/C(=C/c3ccc(OCC(=O)O)c(OC)c3)S2)cc1`: the inhibition is, setting by setting: (at 20 µM) 55.1% (inactive); under setting [1], 26.6%.
Turning to `COc1ccc(CNC(=O)Cc2cn(C)c3ccccc23)c(OC)c1`, the inhibition (at 20 µM) is 0% (inactive).
For `CC(=O)c1ccc(N(C)C)c2c(N(C)C)cccc12`, under “at 20 µM”, the inhibition is -0.7% (inactive).
`Cc1ccc(S(=O)(=O)Nc2ccccc2C(=O)Nc2nc(-c3ccc(F)cc3)cs2)cc1`: the inhibition (at 20 µM) is 65.5% (active).
Still for that read-out and setting: as for `CN1/C(=C\C=C2/SC(=S)N(CC(=O)O)C2=O)C(C)(C)c2ccccc21`, the figure is 148% (inactive); as for `NC(=O)C1CCN(C(c2ccccc2Cl)c2nnnn2CC2CCCO2)CC1` (centres undefined), 1.1% (inactive); as for `COc1ccccc1CNC(=O)C1CCC(CNS(=O)(=O)c2ccc(F)cc2)CC1` (centres undefined), -1% (inactive).
On the same count and under the same terms, the same measure for `COC(=O)c1ccc(N2NC(=O)/C(=C/c3cc(OC)c(O)c(OC)c3)C2=O)cc1`: 138% (inactive).
Consider `Oc1ccc2nnc3c(Br)cnn3c2c1`, for which the inhibition (at 20 µM) was 82.2% (active) and the inhibition under setting [1] was 59.6%.
For `Cn1c(COc2ccccc2)nnc1SCC(=O)NCc1ccccc1`, the inhibition (at 20 µM) is -0.1% (inactive).
Consider `COc1ccc2cc(CCNS(=O)(=O)c3c(C)cc(C)cc3C)c(=O)[nH]c2c1`, for which the inhibition (at 20 µM) was -1.1% (inactive).
In the case of `CCOc1cc(/C=N/NC(=O)CN2CCOCC2)ccc1OCc1ccc(Cl)cc1`, the inhibition (at 20 µM) was 0.5% (inactive).
Still for that read-out and setting: the same measure for `Cc1ccc(C(=O)/C=C/c2c[nH]c3ccccc23)cc1`: 2.2% (inactive); for `COc1ccc(C(=O)NCc2nnc(SCC(=O)Nc3ccccc3F)o2)cc1`: -1.8% (inactive).
For `Cc1ccc(S(=O)(=O)N/N=C\c2cc([N+](=O)[O-])ccc2Cl)cc1`, the inhibition (at 20 µM) is 2.5% (inactive).
As for `COc1ccc(S(=O)(=O)N(CCCN2CCOCC2)Cc2cccc(OC)c2OC)cc1`, the inhibition (at 20 µM) is -0.2% (inactive).
In the case of `CC[n+]1ccc(/C=C/c2c[nH]c3ccccc23)cc1`, the inhibition reads like this: (at 20 µM) 97.2% (active); under setting [1], 77.7%.
In the case of `Cc1nn(-c2ccccc2)c(Cl)c1/C=N/Nc1ccc(S(=O)(=O)Nc2ccccc2C(=O)O)cc1[N+](=O)[O-]`, the inhibition (at 20 µM) is 73% (active).
The same measure, in the same setting: as for `Cc1ccc(S(=O)(=O)/N=C2/NC(=O)/C(=C\c3ccco3)S2)cc1`, the figure is -3.4% (inactive); as for `CCOC(=O)C1=C(CC)OC(N)=C(C#N)C1c1ccc(OC)c(C)c1OC` (centres undefined), -1.8% (inactive).
Still for that read-out and setting: the same measure for `COc1cc(/C=N/Nc2nc3ccccc3s2)cc([N+](=O)[O-])c1O`: 55.5% (active).
On to `CCOC(=O)c1sc(N/N=C/c2cc(Br)c(O)c(OC)c2)nc1C`, for which, where the note is “at 20 µM”, the inhibition is 13.2% (inactive).
The same measure, in the same setting: the same measure for `O=C(Nc1nnc(-c2cccc(F)c2)s1)Nc1ccccc1F`: 0.6% (inactive); for `COc1cc(/C=C2\SC(c3ccc(C)cc3)=NC2=O)ccc1O`: 36.7% (inactive); for `Cc1cc(C(=O)Nc2cccnc2)cs1`: 0.7% (inactive).
As for `Oc1c(/C=N/c2ccccn2)sc2ccccc12`, under “at 20 µM”, the inhibition was 6.4% (inactive).
Consider `CCCCCCc1cc2cc(-c3nnc(-c4ccccc4OC)o3)c(=O)oc2cc1O`, for which the inhibition reads like this: (at 20 µM) 81.8% (inactive); under setting [1], 45.4%.
In the case of `CCOC(=O)c1nc(S(C)(=O)=O)ncc1N1CCOCC1`, the inhibition (at 20 µM) was -2.9% (inactive).
The same measure, in the same setting: as for `COc1cccc(NC(=O)CCc2nnc3ccc(NCc4ccco4)nn23)c1`, the figure is 1.7% (inactive); as for `COc1ccc2c(c1)CC/C(=C/c1ccco1)C2=O`, 44.1% (inactive).
On to `COc1ccc(N=Nc2n(C)c3ccccc3[n+]2C)cc1`, for which the inhibition (at 20 µM) was 79.3% (active).
Consider `O=c1c(/C=N/Nc2ccccc2)c(Sc2nnnn2-c2ccccc2)nc2ccccn12`, for which, where the note is “at 20 µM”, the inhibition is 96.2% (active).
Same read-out and setting: as for `O=c1/c(=C\c2cccnc2)sc2nc3ccccc3n12`, the figure is -0.5% (inactive).
The same measure, in the same setting: the same measure for `CCOc1ccc(Br)cc1S(=O)(=O)N1CCC(C(N)=O)CC1`: -0.7% (inactive).
Same read-out and setting: the same measure for `CCN(CC)Cc1c(O)ccc2c(=O)c(-c3ccccc3)coc12`: -1.9% (inactive).
Consider `CCOc1ccccc1N1CC(C(=O)Nc2ccccc2N2CCOCC2)CC1=O` (centres undefined), for which the inhibition (at 20 µM) is -1.3% (inactive).
Same read-out and setting: the same measure for `Cc1ccccc1-c1cc(=O)c2c(O)cccc2o1`: -1.7% (inactive); for `O=C(Nc1ccccc1)c1ccc(NCC2CCCO2)c(S(=O)(=O)N2CCOCC2)c1` (centres undefined): -0.2% (inactive); for `CSc1ccc(S(=O)(=O)N2CCC(C(=O)NCC3CCCO3)CC2)cc1` (centres undefined): -1.2% (inactive).
For `N#C/C(=C\c1ccccc1OCc1ccc(C(=O)O)cc1)c1ccccc1`, the inhibition (at 20 µM) was 19.1% (inactive).
Still for that read-out and setting: the same measure for `Cn1cccc1/C=C1\SC(=S)N(NC(=O)c2cccc(Cl)c2)C1=O`: 25.6% (inactive).
Same read-out and setting: as for `CN(C)c1ncc(/C=C2/C(=O)NC(=S)N(C3CCCCC3)C2=O)cn1`, the figure is 32.3% (inactive).
On to `Cc1ccc(N=Cc2c(O)n(-c3nccs3)c(=O)c3ccccc23)c(C)c1`, for which the inhibition was 75.3% (active) (at 20 µM) and 103% under setting [1].
`COc1cc2c(cc1OC)CN(C(=O)c1sc(-c3cnccn3)nc1C)CC2`: the inhibition (at 20 µM) is 0.1% (inactive).
Consider `S=c1[nH]nc(-c2ccccc2)n1/N=C/C=C/c1ccco1`, for which the inhibition by setting is: (at 20 µM) 51.2% (inactive); under setting [1], -0.2%.
Regarding `COc1cc(N2CCCC2)c(OC)cc1/C=C(/C#N)c1cccc(F)c1`, the inhibition (at 20 µM) was 57.2% (active).
Consider `Cc1ccc(S(=O)(=O)N/N=C/c2cc([N+](=O)[O-])ccc2O)cc1[N+](=O)[O-]`, for which the inhibition (at 20 µM) was 17.1% (inactive).
Turning to `COc1ccc(C2CC(c3c(-c4ccccc4)c4cc(Cl)ccc4[nH]c3=O)=NN2C(=O)CCC(=O)O)cc1` (centres undefined), the inhibition (at 20 µM) is 15.1% (inactive).
`O=C1/C(=C/C=C/c2ccco2)SC(=S)N1c1ccc(O)cc1`: for the setting “at 20 µM”, the inhibition is 55.7% (active).
Consider `CN(C)CCCN(C(=O)/C=C/c1cccs1)c1nc2c(F)cccc2s1`, for which the inhibition (at 20 µM) was 0.3% (inactive).
Still for that read-out and setting: the same measure for `CCOc1ccc(C2C(C(=O)c3ccco3)=C(O)C(=O)N2Cc2cccnc2)cc1` (centres undefined): 0.5% (inactive); for `Cc1sc2nc3c(SC(C)C(=O)O)cc(C(=O)c4ccccc4O)cn3c(=O)c2c1C` (centres undefined): 20.4% (inactive).
On the same count and under the same terms, the same measure for `O=[N+]([O-])c1nn(-c2ccc3c(c2)OCCO3)n(O)c1=NCc1ccccc1Cl`: 1.5% (inactive).
Same read-out and setting: the same measure for `O=C(CC1SC(=O)N(Cc2ccccc2Cl)C1=O)Nc1nccs1` (centres undefined): -0.8% (inactive).
Regarding `COc1ccc2sc(/C=C/c3ccccc3O)[n+](C)c2c1`, the inhibition is, setting by setting: (at 20 µM) 69.1% (active); under setting [1], 88.7%.
`COc1cc(/C=N/NC(N)=O)ccc1OCC(=O)Nc1ccc(C)c(C)c1`: the inhibition (at 20 µM) is 11.1% (inactive).
The same measure, in the same setting: the same measure for `Cc1ccccc1C(=O)NC1CCN(CC(=O)Nc2nccs2)CC1`: 2.2% (inactive).
Still for that read-out and setting: as for `CC(=O)Nc1ccc(C(=O)/C=C/c2ccco2)cc1`, the figure is 36% (inactive); as for `CC(C)(C)C1C/C(=C/c2ccccn2)C(=O)/C(=C/c2ccccn2)C1` (centres undefined), 3.1% (inactive).
For `CCCCCCCCn1ccc(=N)cc1`, the inhibition (at 20 µM) was -1.2% (inactive).
Same read-out and setting: the same measure for `CCOC(=O)c1ccc(N2C(=O)c3n[nH]c(-c4ccco4)c3C2c2cccc([N+](=O)[O-])c2)cc1` (centres undefined): 14.6% (inactive).
Still for that read-out and setting: the same measure for `CC(=O)NCCn1c(SCC(=O)NCCC(C)C)nc2ccccc2c1=O`: -1.8% (inactive); for `Cc1cc(-c2csc(N)n2)c(C)n1Cc1ccco1`: 46.3% (inactive); for `O=C(O)c1cc(-c2ccc(/C=C3/SC(=S)N(Cc4ccccc4)C3=O)o2)ccc1Cl`: 58.1% (active).
For `COc1ccccc1C(CNc1nc(C(F)(F)F)nc2ccccc12)N(C)C` (centres undefined), the inhibition (at 20 µM) was 1.8% (inactive).
The same measure, in the same setting: as for `Cc1ccc(C=C2C(Cl)=C(Cl)C(Cl)=C2Cl)cc1`, the figure is 53.9% (active).
With `O=C(CNC(=O)c1ccco1)OCC(=O)c1ccc([N+](=O)[O-])cc1`, the inhibition (at 20 µM) was -0.7% (inactive).
In the case of `C=CCN1C=CC(=C/C=C(/C#N)C(=O)OCC)C=C1`, the inhibition (at 20 µM) was -0.9% (inactive).
For the compound `COc1ccc2[nH]cc(/C=C/c3cc[n+](C)cc3)c2c1`, the inhibition (at 20 µM) was 18.3% (inactive).
For the compound `CS(=O)(=O)N(CC(=O)Nc1ccccc1C(=O)N1CCCC1)c1ccccc1Br`, the inhibition (at 20 µM) was -0.2% (inactive).
Turning to `O=C(NN1C(=O)/C(=C/C=C/c2ccccc2)SC1=S)c1ccncc1`, for the setting “at 20 µM”, the inhibition is 16.6% (inactive).
For the compound `CC(=O)Nc1ccc(NC(=O)CC2Nc3cccc4cccc(c34)NC2=O)cc1` (centres undefined), the inhibition is 67.6% (inactive) (at 20 µM) and -1.4% under setting [1].
In the case of `COc1ccccc1C(NC(C)=O)c1cc(Cl)c2cccnc2c1O` (centres undefined), the inhibition (at 20 µM) is -2.4% (inactive).
Same read-out and setting: the same measure for `COC/C=C/C1=CC2=CC(=O)C(C)(OC(=O)C3CCCC3)C(=O)C2=CO1` (centres undefined): 35.3% (inactive); for `O=C(Nc1cccc(C(F)(F)F)c1)/C(=C/c1ccco1)NC(=O)c1cccs1`: 15.1% (inactive); for `Cc1cc(C)cc(N(C(C)C(=O)N2CCCC2)S(C)(=O)=O)c1` (centres undefined): 2.9% (inactive).
As for `O=C(Nc1cccc(S(=O)(=O)N2CCCCC2)c1)c1ccccc1NS(=O)(=O)c1ccc(F)cc1`, the inhibition (at 20 µM) was 58% (inactive) and the inhibition under setting [1] came to 26%.
As to `CN1C(=O)/C(=C\c2ccc(N(C)C)cc2)OC1=S`, the inhibition reads like this: (at 20 µM) 78.5% (active); under setting [1], 83.9%.
The corresponding values for `O=C1NC(=S)N(C(=O)c2ccc(F)cc2)/C1=C/c1ccccc1` are 79% (inactive) and 19.2%.
The like results for `CCC1C/C(=C/c2ccco2)C(=O)/C(=C/c2ccco2)C1` (centres undefined) were, in that order, 68.9% (inactive) and 0.1%.
As for `Clc1ccccc1Cn1c(/C=C/c2ccco2)nc2ccccc21`, the inhibition was 54.5% (inactive) (at 20 µM) and 0.3% under setting [1].
Take `O=C1OC(c2cccs2)=N/C1=C\c1ccc(-c2cccc(Cl)c2)o1`: the inhibition reads like this: (at 20 µM) 55.7% (inactive); under setting [1], 21.2%.
With `S=C(Nc1ccc(Oc2ccccc2)cc1)N1CCOCC1`, the inhibition (at 20 µM) is -0.2% (inactive).
Still for that read-out and setting: the same measure for `N#C/C(=N\Nc1cccc([N+](=O)[O-])c1)C(=O)c1ccc(Br)cc1`: 63.4% (active).
The same measure, in the same setting: the same measure for `Cc1ccc(-n2cccc2/C=C2\C(=N)N3N=C(C(C)C)SC3=NC2=O)cc1`: 49.5% (inactive).
The same measure, in the same setting: the same measure for `COc1cc(/C=C(\C#N)c2nc3ccccc3[nH]2)ccc1OC(=O)c1ccco1`: 61.1% (active).
As for `Cc1ccc(-c2nn(-c3ccccc3)cc2/C=C/C(=O)O)o1`, the inhibition (at 20 µM) is 5.9% (inactive).
As to `N#Cc1c(-c2ccccc2)nc(SCC(=O)Nc2ccccc2F)[nH]c1=O`, the inhibition (at 20 µM) was 14.2% (inactive).

As usually defined, the inhibition is the change of the read-out against control, counted positive when it falls.
